PI5P4K alpha inh: PI5P4K alpha (human) kinase inhibition. P48426. PI5P4Kalpha enzyme, ADP-Glo luminescence, 60 min; hits give low values. max response, %. 330,000 tested, 1.2% active. AID 652105; active = max response of -50% or lower; inconclusive = between -30% and -50%; inactive = -30% or higher; also: value at the top dose of about 77 µM
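PI5P4Kalpha ADP-Glo assay; 5 microM ATP final; 60 min RT reaction; HEPES pH 7.4/EGTA/CHAPS, 5% DMSO; controls lacking substrate or enzyme; luminescent end-point.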
Pol kappa inh: blocks human DNA polymerase kappa activity; Potency, µM (doses to about 107 µM), hits mostly inhibitors; Q9UBT6; purified Pol kappa, fluorescent DNA synthesis assay, 10 min; 400,000 tested, 0.53% active
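Readout: fluorescence, taken kinetically at 0 and 10 min. Conditions: 10 nM Pol kappa, 15 min RT compound preincubation, 50 nM substrate final. Controls: enzyme-free buffer wells.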
WRN helicase inh-1: WRN helicase (human) inhibition. Q14191. WRN helicase unwinding, fluorescent forked duplex, kinetic. Potency, µM (titrated, usually from 114 µM), actives largely listed as inhibitors. 360,000 tested, 0.46% active. AID 651768; also: nearly all actives have a fitted effect of over 55% in size
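Enzyme (20 nM final) and test compound sit together 15 min at room temperature before substrate addition. Substrate is a single-forked duplex oligonucleotide (100 nM) labelled with fluorophore and quencher, with 2 mM ATP; helicase unwinding raises red fluorescence, read kinetically.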
Pol eta inh: blocks human DNA polymerase eta activity | Q9Y253 | recombinant Pol eta, fluorescent DNA replication assay | Potency, µM (doses to about 114 µM), actives largely listed as inhibitors | 390,000 tested, 1.2% active
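Fluorescent replication assay: 50 nM final substrate added after a 15 min room-temperature compound preincubation with 10 nM enzyme. Signal taken at 0 min and again at 10 min.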
Pol beta inh: blocks human DNA polymerase beta activity. Pol beta primer extension/strand displacement, fluorescence kinetic. Potency, µM (highest dose often 114 µM), actives largely listed as inhibitors. 340,000 tested, 1.3% active. AID 485314
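Reaction started by 50 nM substrate onto compound-treated Pol beta (10 nM, 15 min preincubation, room temperature); plates read at 0 min and 10 min. Normalized concentration-effect data fitted by four-parameter Hill equation.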
Pol iota inh: DNA polymerase iota (human) inhibition; Pol iota fluorescent replication assay, 10 min; Potency, µM (highest dose often 115 µM), most hits filed as inhibitors; Q9UNA4; 390,000 tested, 1% active
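Fluorescent replication assay read twice, at 0 min and 10 min after adding 50 nM (final) substrate. Enzyme (10 nM) and compounds were first incubated 15 min at room temperature; enzyme-free buffer wells were negative controls.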
WRN helicase inh-2: confirmation of human WRN helicase inhibitors; shares compounds with WRN helicase inh-1; 610 tested, 63% active; WRN helicase DNA unwinding, fluorescence kinetic; Potency, µM (highest dose often 57.1 µM), hits mostly inhibitors; also: nearly all actives have a fitted effect of over 65% in size
TO DNA binding: counter-screen for WRN helicase inhibitors: DNA binding. shares compounds with WRN helicase inh-1. thiazole orange DNA binding displacement, fluorescence. Potency, µM (doses to about 57.1 µM), most hits filed as inhibitors. 610 tested, 10% active;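 also: drop in dye fluorescence marks compound binding to DNA; nearly all actives have a fitted effect of over 60% in size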
BLM counter: counter-screen for WRN helicase inhibitors: human BLM helicase inhibition; shares compounds with WRN helicase inh-1; 610 tested, 60% active; Recombinant BLM helicase DNA unwinding, red fluorescence; Potency, µM (top dose mostly 57.1 µM), hits mostly inhibitors; also: nearly all actives have a fitted effect of over 60% in size
ADP-Glo interf: interferes with ADP-Glo detection without enzyme present. shares compounds with PI5P4K alpha inh. ADP-Glo detection counter-screen, luciferase luminescence, no enzyme. 1,100 tested, under 10 active. Potency, µM (top dose mostly 76.9 µM), usual class: inhibitors
Hits are given with their value; i = inactive; ? = inconclusive; nt = no result shown; [ ] = another dose, or the depositor's remark. In the library only some 2.8% were active in any assay of this set; here they are far more common. Unless noted, calls follow the shape of the dose curve; as a rule, active = well fitted curve in the direction sought with a large enough effect; inconclusive = small, poorly fitted or top-dose-only effect, or another doubt; inactive = no such curve, though single readings can be large; an effect the other way counts as inactive or inconclusive.

SMILES	PI5P4K alpha inh	Pol kappa inh	WRN helicase inh-1	Pol eta inh	Pol beta inh	Pol iota inh	others
Cc1ccc(S(=O)(=O)Oc2ccccc2C=C2C(=O)N(C)C(=O)N(C)C2=O)cc1	?	i	45µM	i	i	i	WRN helicase inh-2=i;TO DNA binding=i;BLM counter=i
CC(C)NCC(O)c1ccc(C2CCCC2)cc1 (configuration not stated)	i	i	i	i	i	i	ADP-Glo interf=i
CC(Oc1ccc(Br)cc1)C(=O)N(Cc1nc(-c2ccccc2)no1)C(C)C (configuration not stated)	nt	?	nt	?	i	i
CN1CCCCC1Cn1cc(C(=O)c2cc([N+](=O)[O-])ccc2I)c2ccccc21 (configuration not stated)	nt	i	nt	nt	nt	nt
Cc1ccc(OCCOc2cccc(C=C3C(=O)NC(=O)NC3=O)c2)c(C)c1	-62	i	35µM	i	?	?	WRN helicase inh-2=?;TO DNA binding=i;BLM counter=27µM
CCCCCn1c(=O)c(C(=O)Nc2ccccc2S(N)(=O)=O)c(O)c2ccccc21	-53	i	i	i	i	i	ADP-Glo interf=i
COc1ccc(Nc2c(-c3cc(Br)ccc3O)nc3ncccn23)cc1OC	nt	i	nt	?	i	i
CCOc1ccccc1NC(=O)c1sc2nc3c(cc2c1N)CN(Cc1ccccc1)CC3	nt	i	nt	i	i	i
CC(C)C[C@H](NC(=O)[C@H](Cc1ccccc1)NC(=O)CNC(=O)[C@@H](COC(C)(C)C)NC(=O)[C@@H](N)Cc1ccc(O)cc1)C(=O)N[C@H](C(=O)O)[C@@H](C)OC(C)(C)C	nt	i	nt	nt	nt	nt
CN1C(=O)C(=Cc2ccccc2Oc2ccc(Cl)cc2)C(=O)N(C)C1=O	?	i	45µM	i	i	i	WRN helicase inh-2=19µM;TO DNA binding=i;BLM counter=7.6µM
CCCNC(=O)N1[C@H]2CC[C@@H]1C(C(=O)OC)=C(c1ccc(OC)c(OC)c1)C2	-85	i	i	i	nt	i	ADP-Glo interf=i
CCCCC(C#N)(Cn1cncn1)c1ccc(Cl)cc1 (configuration not stated)	nt	i	nt	nt	nt	nt
COc1ccc(CN2CCN(C(=O)Cn3c(=O)oc4cc(Cl)ccc43)CC2)c(OC)c1OC	i	i	i	?	i	i
C[C@H](N)C(=O)N[C@@H](C)C(=O)N[C@@H](Cc1ccccc1)C(=O)CCl	nt	i[19.4 µM]	nt	nt	nt	nt

Screening data deposited in PubChem BioAssay by National Center for Advancing Translational Sciences (NCATS).
